Experimental data published in PubChem BioAssay AID1159580 (chemical genetic matrix, 2015).
The campaign covered roughly 5,500 compounds. About 2,000 (36%) were called active. Roughly 18% stayed inconclusive and do not appear here. Cut-off read from the data, not from the text of the source: active = normalized growth mostly below about 0.91 (no sharp cut-off); inconclusive = no clear call, values can overlap the other calls; inactive = mostly above about 0.92. The list shows a part of the results.

Experiment: chemical genetic growth profiling, strain panel (AID 1159580);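 note: tested at 20 µM; growth read once vehicle control cultures reached saturation at 30 °C; 1 = growth at the plate median or of vehicle wells; lower values mean less growth of the strain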
Settings: growth OD

Measured: normalized growth

CNC[C@H](O)c1cccc(O)c1
inactive: S. cerevisiae deletion strains, locus YKL009W, strain mrt4, active compounds read low 1 | S. cerevisiae deletion strains, locus YKL068W, active compounds read low 1.01 | S. cerevisiae deletion strains, locus YKL085W, strain MDH1 (second series), active compounds read low 1.01 | S. cerevisiae deletion strains, locus YKL085W, strain MDH1, active compounds read low 1.01 | S. cerevisiae deletion strains, locus YKL160W, strain elf1, active compounds read low 0.963 | S. cerevisiae deletion strains, locus YKL190W, strain CNB1, active compounds read low 1 | S. cerevisiae deletion strains, locus YKR001C, strain vps1, active compounds read low 1.02 | S. cerevisiae deletion strains, locus YKR026C, strain gcn3, active compounds read low 0.99 | S. cerevisiae deletion strains, locus YKR091W, strain srl3, active compounds read low 0.962 | S. cerevisiae deletion strains, locus YLL001W, strain dnm1, active compounds read low 0.962 | S. cerevisiae deletion strains, locus YLL026W, active compounds read low 0.977 | S. cerevisiae deletion strains, locus YLL041C, strain sdh2, active compounds read low 0.985 | S. cerevisiae deletion strains, locus YLR027C, strain aat2, active compounds read low 0.974 | S. cerevisiae deletion strains, locus YLR039C, strain RIC1, active compounds read low 1.03 | S. cerevisiae deletion strains, locus YLR058C, strain SHM2, active compounds read low 1.01 | S. cerevisiae deletion strains, locus YLR102C, strain apc9, active compounds read low 1.01 | S. cerevisiae deletion strains, locus YLR113W, strain HOG1, active compounds read low 1 | S. cerevisiae deletion strains, locus YLR221C, strain rsa3, active compounds read low 0.987 | S. cerevisiae deletion strains, locus YLR258W, strain gsy2, active compounds read low 0.986 | S. cerevisiae deletion strains, locus YLR262C, strain YPT6 (second series), active compounds read low 0.969 | S. cerevisiae deletion strains, locus YLR262C, strain YPT6, active compounds read low 1.03 | S. cerevisiae deletion strains, locus YLR268W, strain sec22, active compounds read low 1.02 | S. cerevisiae deletion strains, locus YLR320W, strain mms22, active compounds read low 0.964 | S. cerevisiae deletion strains, locus YLR330W, strain CHS5, active compounds read low 1.01 | S. cerevisiae deletion strains, locus YLR342W, strain FKS1 (second series), active compounds read low 0.994 | S. cerevisiae deletion strains, locus YLR342W, strain FKS1, active compounds read low 0.963 | S. cerevisiae deletion strains, locus YLR357W, strain rsc2, active compounds read low 0.906 | S. cerevisiae deletion strains, locus YLR370C, strain arc18, active compounds read low 0.991 | S. cerevisiae deletion strains, locus YLR371W, strain rom2, active compounds read low 1.01 | S. cerevisiae deletion strains, locus YLR384C, strain iki3, active compounds read low 0.979 | S. cerevisiae deletion strains, locus YLR418C, strain cdc73, active compounds read low 1.02 | S. cerevisiae deletion strains, locus YML016C, strain PPZ1, active compounds read low 1.01 | S. cerevisiae deletion strains, locus YML032C, strain rad52, active compounds read low 1.02 | S. cerevisiae deletion strains, locus YML120C, strain ndi1, active compounds read low 0.979 | S. cerevisiae deletion strains, locus YML124C, strain tub3, active compounds read low 1.02 | S. cerevisiae deletion strains, locus YMR058W, strain fet3, active compounds read low 0.971 | S. cerevisiae deletion strains, locus YMR078C, strain ctf18, active compounds read low 1.01 | S. cerevisiae deletion strains, locus YMR125W, strain sto1, active compounds read low 0.995 | S. cerevisiae deletion strains, locus YMR129W, active compounds read low 0.988 | S. cerevisiae deletion strains, locus YMR205C, strain PFK2, active compounds read low 0.965 | S. cerevisiae deletion strains, locus YMR223W, strain ubp8, active compounds read low 1.01 | S. cerevisiae deletion strains, locus YMR231W, strain pep5, active compounds read low 0.982 | S. cerevisiae deletion strains, locus YMR263W, strain SAP30, active compounds read low 1.01 | S. cerevisiae deletion strains, locus YMR307W, strain GAS1, active compounds read low 1.02 | S. cerevisiae deletion strains, locus YNL067W, strain RPL9B, active compounds read low 1 | S. cerevisiae deletion strains, locus YNL071W, strain lat1, active compounds read low 0.998 | S. cerevisiae deletion strains, locus YNL128W, strain TEP1, active compounds read low 1.01 | S. cerevisiae deletion strains, locus YNL153C, strain GIM3, active compounds read low 1.01 | S. cerevisiae deletion strains, locus YNL183C, strain NPR1, active compounds read low 0.975 | S. cerevisiae deletion strains, locus YNL209W, strain ssb2, active compounds read low 0.991 | S. cerevisiae deletion strains, locus YNL233W, strain BNI4, active compounds read low 1.01 | S. cerevisiae deletion strains, locus YNL248C, strain rpa49, active compounds read low 0.988 | S. cerevisiae deletion strains, locus YNL250W, strain rad50, active compounds read low 1.02 | S. cerevisiae deletion strains, locus YNL271C, strain bni1, active compounds read low 1.02 | S. cerevisiae deletion strains, locus YNL298W, strain CLA4, active compounds read low 1.03 | S. cerevisiae deletion strains, locus YNL307C, strain MCK1, active compounds read low 1.02 | S. cerevisiae deletion strains, locus YNL322C, strain KRE1 (second series), active compounds read low 0.976 | S. cerevisiae deletion strains, locus YNL322C, strain KRE1, active compounds read low 1 | S. cerevisiae deletion strains, locus YNR049C, strain mso1, active compounds read low 0.993 | S. cerevisiae deletion strains, locus YNR052C, strain pop2, active compounds read low 1.02 | S. cerevisiae deletion strains, locus YOL006C, strain TOP1, active compounds read low 1.05 | S. cerevisiae deletion strains, locus YOL012C, strain htz1 0.81 | S. cerevisiae deletion strains, locus YOL147C, strain pex11, active compounds read low 1.02 | S. cerevisiae deletion strains, locus YOR001W, strain rrp6, active compounds read low 0.977 | S. cerevisiae deletion strains, locus YOR061W, strain CKA2, active compounds read low 1.01 | S. cerevisiae deletion strains, locus YOR069W, strain VPS5, active compounds read low 1.01 | S. cerevisiae deletion strains, locus YOR070C, strain gyp1, active compounds read low 0.994 | S. cerevisiae deletion strains, locus YOR080W, strain dia2, active compounds read low 0.98 | S. cerevisiae deletion strains, locus YOR083W, strain WHI5, active compounds read low 0.953 | S. cerevisiae deletion strains, locus YOR106W, strain vam3, active compounds read low 0.98 | S. cerevisiae deletion strains, locus YOR136W, strain idh2, active compounds read low 1.02 | S. cerevisiae deletion strains, locus YOR144C, strain elg1, active compounds read low 1.01 | S. cerevisiae deletion strains, locus YOR184W, strain ser1, active compounds read low 1.04 | S. cerevisiae deletion strains, locus YOR231W, strain MKK1, active compounds read low 1 | S. cerevisiae deletion strains, locus YOR265W, strain rbl2, active compounds read low 0.989 | S. cerevisiae deletion strains, locus YOR270C, strain vph1, active compounds read low 1 | S. cerevisiae deletion strains, locus YOR290C, strain snf2, active compounds read low 0.993 | S. cerevisiae deletion strains, locus YOR316C, strain cot1, active compounds read low 1.02 | S. cerevisiae deletion strains, locus YPL051W, strain arl3, active compounds read low 0.973 | S. cerevisiae deletion strains, locus YPL055C, strain LGE1, active compounds read low 1.01 | S. cerevisiae deletion strains, locus YPL078C, strain atp4, active compounds read low 0.966 | S. cerevisiae deletion strains, locus YPL106C, strain sse1, active compounds read low 0.95 | S. cerevisiae deletion strains, locus YPL240C, strain hsp82, active compounds read low 0.982 | S. cerevisiae deletion strains, locus YPL241C, strain CIN2, active compounds read low 1.01 | S. cerevisiae deletion strains, locus YPL256C, strain CLN2, active compounds read low 1.01 | S. cerevisiae deletion strains, locus YPR119W, strain clb2, active compounds read low 1.01 | S. cerevisiae deletion strains, locus YPR141C, strain kar3, active compounds read low 1.02 | S. cerevisiae deletion strains, locus YPR163C, strain tif3, active compounds read low 1.02 | S. cerevisiae deletion strains, locus YPR167C, strain met16, active compounds read low 1.02 | S. cerevisiae deletion strains, strain wtn01, active compounds read low 1.01 | S. cerevisiae strains, strain wild type, active compounds read low 1.01
